Values joined by “and” are separate entries in the source; they are usually repeats but may differ in a detail not shown here. Identical values can stand only once. Compounds without any hit were thinned out: in the full panel of roughly 83,000, 20% have a hit.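 Cells were grown in 96-well plates and exposed to the test compound at a single concentration for 48 hours; results are reported as percent growth, with values below 10 considered active.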 Active and inactive are the calls of the source.
What was measured:
Assay in all cases: NCI-60 one-dose screen, 48 h (100 = growth as untreated, 0 = no growth, -100 = all killed)
Conditions in all cases: 10 µM
HOP-92 NSCLC = tested on: HOP-92 NSCLC
K-562 leukemia = tested on: K-562 leukemia
MALME-3M melanoma = tested on: MALME-3M melanoma
RXF 393 renal = tested on: RXF 393 renal
UACC-257 melanoma = tested on: UACC-257 melanoma
SK-MEL-28 melanoma = tested on: SK-MEL-28 melanoma
SK-MEL-2 melanoma = tested on: SK-MEL-2 melanoma
TK-10 renal = tested on: TK-10 renal
CAKI-1 renal = tested on: CAKI-1 renal
A498 renal = tested on: A498 renal
RPMI-8226 leukemia = tested on: RPMI-8226 leukemia
OVCAR-3 ovarian = tested on: OVCAR-3 ovarian
BT-549 breast = tested on: BT-549 breast
HCC-2998 colon = tested on: HCC-2998 colon

Row | SMILES | growth (HOP-92 NSCLC) | growth (K-562 leukemia) | growth (MALME-3M melanoma) | growth (RXF 393 renal) | growth (UACC-257 melanoma) | growth (SK-MEL-28 melanoma) | growth (SK-MEL-2 melanoma) | growth (TK-10 renal) | growth (CAKI-1 renal) | growth (A498 renal) | growth (RPMI-8226 leukemia) | growth (OVCAR-3 ovarian) | growth (BT-549 breast) | growth (HCC-2998 colon)
1 | C/C=C/CC(C)C(O)[C@H](NC(=O)[C@@H]1CCCN1C(=O)C(C)(C)NC(=O)CCCCCCCCC)C(=O)N[C@@](C)(CC)C(=O)N[C@@H](CCC(N)=O)C(=O)N[C@H](CCC(N)=O)C(=O)NC(C)(C)C(=O)N[C@@](C)(CC)C(=O)N[C@@H](CCC(N)=O)C(=O)N[C@H](CC(C)C)C(=O)N[C@H](CO)CC(C)C (some centres undefined) | 91.5% (inactive) and -58.8% (active) | 90.4% (inactive) and 4.32% (active) | 93.8% (inactive) and -92.9% (active) | 129% (inactive) and -75.3% (active) | 108% (inactive) and -83% (active) | 104% (inactive) and -100% (active) | 121% (inactive) and -72.1% (active) | 108% (inactive) and -53.4% (active) | 99.7% (inactive) and -21.7% (active) | 97.3% (inactive) and -52.9% (active) | 103% (inactive) and -46.2% (active) | 8.27% (active) | -79.6% (active) | 116% (inactive) and -19.6% (active)
2 | CC1=C2C(=C[C@@](C)(COC(=O)c3ccc(S(=O)(=O)F)cc3)[C@@H]2O)C(=O)[C@](C)(O)C12CC2 | – | 6.74% (active) | -56.1% (active) | -88.8% (active) | -52.7% (active) | -66.3% (active) | – | -6.77% (active) | -0.688% (active) | – | 89.7% (inactive) | – | -88.2% (active) | -50.6% (active)
3 | CC1=C[C@H]2O[C@@H]3C[C@H]4OC(=O)/C=C\C=C\[C@H]([C@@H](C)O)OCC[C@@H](C)[C@H](O)C(=O)OC[C@@]2(CC1)[C@]4(C)[C@]31CO1 | -22% (active) | -10.1% (active) | -67.9% (active) | -73.7% (active) | – | -49.1% (active) | -53.2% (active) | -25.4% (active) | – | -80.6% (active) | -28.7% (active) | -18.2% (active) | -24.8% (active) | -59.9% (active)
4 | COc1cc(OC)c(S(=O)(=O)N(CCCl)CCCl)cc1C(=O)/C=C/c1ccc(Cl)cc1 | 81.7% (inactive) | 47.1% (inactive) | 85.4% (inactive) | 45.3% (inactive) | 73.6% (inactive) | 92.3% (inactive) | 93% (inactive) | 177% (inactive) | 65.7% (inactive) | – | 4.74% (active) | 69.9% (inactive) | 53% (inactive) | 96.8% (inactive)

From PubChem BioAssay (NCI)
